CHX counter = Cycloheximide Counterscreen for Small Molecule Inhibitors of Shiga Toxin; cell reporter, cycloheximide protein synthesis inhibition counterscreen; max response, %; actives 12% (n = 300,000); AID 2314, 2010; in the data active means max response mostly above about 13%, no sharp cut-off; inactive means mostly below about 14%; further: read at 38.3 µM for the half of the compounds with a filed dose; 0% is about no effect
Shiga toxin inh = A qHTS for Small Molecule Inhibitors of Shiga Toxin; Vero cells, Shiga toxin protein synthesis inhibition reporter; AID 2315, 2010; actives 9.2% (n = 290,000); inhibition, % at 38.7 µM; in the data active means inhibition mostly above about 28%, no sharp cut-off; inactive means mostly below about 43%; further: 0% is about no effect
Pf growth 96h = Primary qHTS for delayed death inhibitors of the malarial parasite plastid, 96 hour incubation. actives 6.9% (n = 320,000). P. falciparum luciferase reporter growth, 96 h. AID 504834, 2011. Potency, µM (titrated, usually from 28.7 µM), inactives show at the top dose activity change, negative = inhibition, hits mostly inhibitors; further: potency means the concentration at half of the fitted maximal effect; on the % scale 0 is the no-effect control and ±100 the full control effect
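P. falciparum expressing integrated firefly luciferase grown in erythrocytes (2% hematocrit, 0.05% parasitemia final) with compounds for 96 hours at 37 C, 5% CO2. Growth inhibition read as loss of luminescence after adding luciferase detection reagent.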
Pf growth 48h = Primary qHTS for delayed death inhibitors of the malarial parasite plastid, 48 hour incubation; P. falciparum luciferase growth in erythrocytes, 48 h; Potency, µM (highest dose often 28.7 µM), inactives show at the top dose activity change, negative = inhibition, actives largely listed as inhibitors; actives 5.9% (n = 310,000); further: potency means the concentration at half of the fitted maximal effect; on the % scale 0 is the no-effect control and ±100 the full control effect
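Read-out is firefly luciferase luminescence from an integrated reporter in P. falciparum, so falling signal marks reduced parasite growth. Infected erythrocytes were at 2% hematocrit and 0.1% parasitemia (final) in Albumax-supplemented RPMI 1640.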
NS1 function inh = qHTS Assay for Inhibitors of Influenza NS1 Protein Function; Potency, µM (titrated, usually from 46.1 µM), for inactives: at the highest dose activity, positive = more growth; actives 0.4% (n = 270,000); AID 2326, 2010; calls by dose curve; further: potency means the concentration at half of the fitted maximal effect; actives are rising curves; nearly all actives have a fitted effect of over 50% in size
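Recovery from NS1-induced slow growth read by OD600 in budding yeast switched to galactose assay medium (pH 6.0, -URA) at 1:100 dilution. Compound 23 nl per well; the matching strain lacking NS1 serves as control.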
SARS PLpro yeast = qHTS of Yeast-based Assay for SARS-CoV PLP; actives 0.19% (n = 330,000); Potency, µM (series often up to 32.9 µM), without a hit: at the top dose activity, positive = growth rescue, usual class: activators; AID 485353, 2010; S. cerevisiae expressing SARS-CoV PLpro, growth rescue; calls by dose curve; further: potency means the concentration at half of the fitted maximal effect; 0% is about no effect; nearly all actives have a fitted effect of over 55% in size
An asterisk follows results filed as active; ? = inconclusive; / = no result shown; + = active, no number; [ ] = dose if it differs, or a comment. Compounds with a hit are over-represented: about 21% of the library has one in this group of screens. Unless noted, the call rests on the fitted dose curve; in most records, active means well fitted inhibition curve with a large enough effect; inconclusive means small, poorly fitted or top-dose-only effect, or another doubt; inactive means no such curve, though single readings can be large or run the other way.

SMILES	CHX counter	Shiga toxin inh	Pf growth 96h	Pf growth 48h	NS1 function inh	SARS PLpro yeast
NC(N)=NCCC[C@H](NC(=O)[C@H](Cc1ccccc1)NC(=O)[C@@H]1CCCN1C(=O)[C@H](CO)NC(=O)[C@H](Cc1ccccc1)NC(=O)CNC(=O)[C@@H]1CCCN1C(=O)[C@@H]1CCCN1C(=O)[C@@H](N)CCCN=C(N)N)C(=O)O	-5	-6	/	/	/	/
CC(=O)Nc1ccc(NC(=O)COC(=O)c2cnccn2)cc1	7	23	74%	11%	4%	-1%
CCCC(c1nnnn1C1CCCCC1)N1CCN(C(=O)c2ccco2)CC1 (stereo not given)	-10	-1	11%	3.7µM*	-3%	/
COc1ccc2c(c1)CCc1sc(NC(=O)c3ccc(C)cc3)nc1-2	19	80	6.6µM*	?	9%	0%
CCCCN(C)C(=O)C1CCN(c2ccc(S(=O)(=O)N3CCOCC3)cc2[N+](=O)[O-])CC1	/	/	9.3µM*	?	/	-4%
CC1CCC2(CC1)NC(=O)N(NC(=O)CCc1c[nH]c3ccccc13)C2=O (stereo not given)	/	/	3%	15%	/	-1%
O=C(Cn1c(=O)n(Cc2ccc3c(c2)OCO3)c(=O)c2ccccc21)N1CCCc2ccccc21	1	-4	/	10µM*	-16%	-5%
Cc1ccc(N2Cc3ccccc3OC(C)C2=O)cc1 (stereo not given)	-5	-18	9.3µM*	/	-3%	10%
Cc1nc(C(F)(F)F)ccc1C(=O)Nc1ccccc1N1CCOCC1	9	14	12%	8%	-9%	5%
Cc1ccc(-c2nc(-c3ccc(Cl)cc3)sc2CC(=O)O)c(C)c1	28*	7	?	3%	/	-1%
O=[N+]([O-])c1ccc(Oc2ccc(/C=N/O)cc2)nc1	1	-17	-13%	0%	4%	0%
CCOCCCNC(=O)c1cc(Cl)c(NC(=O)C2=C(C)OCCS2)cc1OC	2	-3	28%	?	-2%	0%
CCOC(=O)C1(Cc2ccc(Cl)cc2)CCN(C(=O)c2cscn2)CC1	0	-4	?	2%	-5%	0%
Cc1cc(C(=O)CSc2nnc(-c3cccnc3)n2-c2ccccc2)c(C)n1CC1CCCO1 (stereo not given)	23*	97	?	/	10%	9%
Oc1ccc(Nc2nc(-c3ccc(Cl)cc3)cs2)cc1	47*	110*	/	/	/	/
Cc1cc(C)c2nc(N3CCCC(C(=O)NC4CCCC4)C3)sc2c1 (stereo not given)	12	5	5.2µM*	8%	-3%	-2%
Cc1ccc(/C=C/C(=O)NCCCc2ccccc2)cc1	19*	14	21%	9%	-2%	0%
COc1ccc(CN(C)C(C)C(=O)Nc2ccc([N+](=O)[O-])cc2Cl)cc1OC (stereo not given)	-3	-10	12µM*	?	-14%	3%
COc1cc(C(=O)N/N=C/c2cccc(Oc3ccccc3)c2)ccc1O	9	8	11%	20%	-7%	-3%
COc1cccc(C(=O)NCC2(c3ccccc3)CCCC2)c1OC	1	33	?	?	-34%	0%
CCCc1cc(C(=O)Nc2cc(C)ccc2O)no1	18*	49*	16%	-25%	-11%	-10%
CCOc1nc(Nc2ccc(OC)c(Cl)c2)nc(OCC)n1	-2	-12	13µM*	/	2%	-4%
O=C(NCCCCNC(=O)C(F)(F)F)C(F)(F)F	17	-8	?	-2%	/	1%
Cc1[nH]nc2c1C(c1ccc(F)cc1)C(C#N)=C(N)O2 (stereo not given)	-7	-16	?	9%	5%	-3%
O=C(c1cnn2c(C(F)(F)F)cc(-c3ccccc3)nc12)N1CCCc2ccccc21	2	-2	/	-10%	-2%	-2%
SMILES	CHX counter	Shiga toxin inh	Pf growth 96h	Pf growth 48h	NS1 function inh	SARS PLpro yeast
O=C(CCNS(=O)(=O)c1ccccc1)N1CCN(c2ccccc2)CC1	-1	-5	2%	-23%	7%	0%
Cc1ccccc1NC(=O)Cc1nc(-c2ccc3ccccc3c2)cs1	6	7	-19%	1%	18%	5%
N=C1C(c2nc3ccccc3s2)=C(O)CN1Cc1ccccc1	30*	+	10%	55%	-5%	-20%
COC(=O)CSC(C(=O)Nc1ccc(C)c(C)c1)c1ccccc1 (stereo not given)	19	44*	0%	1%	-4%	-4%
Cc1ccc(OCC(=O)N2CCCc3ccccc32)cc1	19	33*	-2%	?	0%	-1%
C(=N\Nc1ncnc2ccccc12)/c1ccccc1	24*	71*	133%	335%	/	2%
C=CCc1cc(C(=O)N2CCCCC2)ccc1O	9	-8	17%	?	-5%	2%
Oc1ccccc1C1NN=C(c2ccccc2)S1 (stereo not given)	33*	56*	?	37%	-14%	-5%
O=C1CNC(=O)/C(=C\c2ccc(F)cc2)N1	-3	-5	15%	/	0%	0%
COc1ccccc1NC(=O)Nc1cc(NC(=O)Nc2ccccc2OC)c(C)nc1C	-3	-5	6.6µM*	?	29%	0%
Cc1ccc(NC(=O)NC(=O)CN2CCCC2c2ccc3c(c2)OCCO3)cc1C (stereo not given)	/	/	?	3%	/	-5%
COc1ccccc1NC(=O)Nc1ccc(C(N)=O)cc1	13*	19	38%[1.15 µM]	1%[5.75 µM]	/	1%
CCC(=NCCN1CCOCC1)c1c(O)n(-c2ccccc2C)c(=O)[nH]c1=O	-2	-4	-2%[5.75 µM]	9%	-7%	-1%
C/C(=N\NC(=S)NC1CCCCC1)c1c(F)cccc1F	16	31	10µM*	-15%	/	-6%
O=C(Cc1cccs1)Nc1ccc(F)c(F)c1	-2	-4	?	9%	-10%	-5%
COc1ccccc1C(CNC(=O)C1COc2ccccc2O1)N1CCCC1 (stereo not given)	/	/	?	?	/	1%
N=c1c2c3c(sc2ncn1Nc1ccccc1)CCC3	5	-1	2.9µM*	1.7µM*	-5%	0%
O=C(CSc1ncccn1)N/N=C/c1cccc(OC2CSC2)c1	13	-6	12µM*	5%	/	2%
C#CCNC(=O)C1=C[C@H](c2ccc(Br)cc2)C[C@H](OCCCCO)O1	12*	31*	?	?	-5%	-2%
CCOC(=O)CNC(=O)Cn1cnc2c(nnn2-c2ccccc2)c1=O	-2	15	49%	10%	12%	2%
Cc1c(C(=O)Nc2ccc(F)cc2)sc2ncn(CC(=O)N3CCCCC3)c(=O)c12	11	16	-23%	7%	9%	-19%
C=CCn1c(SCC(=O)Nc2ccc3c(c2)OCO3)nnc1-c1cc(Br)ccc1O	0	-7	21%	?	-51%	/
CCC(C)(C)n1nnnc1C(c1cccnc1)N1CCN(c2cccc(C(F)(F)F)c2)CC1 (stereo not given)	-3	-16	0%	9.3µM*	-116%	-30%
COc1cccc(NC(=O)CSc2ccc3nnc(-c4ccccn4)n3n2)c1	-2	5	59%	37%	5%	-1%
COc1ccc(/C=C/C(=O)c2ccc(C(=O)/C=C/c3ccc(OC)c(OC)c3)cc2)cc1OC	28*	20	?	?	10%	0%
Cc1ccc(C(=O)CSc2nnc(C)s2)cc1	53*	66*	?	145%	18%	-31%
COc1cc2ncnc(NCc3ccc(F)cc3)c2cc1OC	-6	-4	10µM*	/	1%	-1%

From PubChem BioAssay
